Reference: PubChem BioAssay
The source made the active and inactive calls.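 How the source made its calls, unless noted: active means fluorescence slope after compound addition differing from the mean of all screened samples at 99.7% confidence, in either direction; inactive means the rest.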

How the values were obtained:
[1] = inhibitors of TNFa-induced NFkB p65 translocation, primary screen, imaging, HUVEC, MLSMR starter and 10KST1 sets (AID 438;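 active means inhibition above 20% together with a positive visual image hit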;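 further: compound added about 3h40 before a 20 min TNFalpha stimulation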;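 on inhibition: signal is the nuclear over cytoplasmic p65 intensity ratio per well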); conditions: HUVEC TNFa-induced p65 nuclear translocation; cell count: measured here: nuclei count (cytotoxicity indicator), at 2.08 µM; inhibition: at 2 µM, stronger effect = higher value, 0% TNFa-plus-vehicle, 100% no-TNFa wells
[2] = inhibitors of mutant huntingtin aggregation, primary screen, imaging, exon1htt(103Q)mCFP cells, high-content imaging (AID 483;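 active means visual image review flags a hit and inhibition of aggregation exceeds 20%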;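 further: compound exposure lasted 3 days before fixation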;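 on nuclei count: percent of the per-plate median nuclei count of sample wells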); conditions: exon1htt(103Q)mCFP cell line, aggregate imaging, at 2 µM; inhibition of aggregation: stronger effect = higher value; nuclei count: measured here: cell count, toxicity
[3] = inhibitors of E-selectin induction by TNFa, primary screen, imaging, HUVEC, immunofluorescence, MLSMR starter and 10KST1 sets (AID 487;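 active means visually confirmed hit in the image check and inhibition above 20%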;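 on inhibition: signal is fraction of cell area covered by stained E-selectin grains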;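 on nuclei count: 100% = median nuclei count of all wells on the same plate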); conditions: HUVEC TNFalpha-induced E-selectin immunofluorescence imaging, at 2 µM; inhibition: stronger effect = higher value; nuclei count: measured here: cell number, toxicity
[4] = target: Voltage-gated potassium channel subunit beta-2 (Rattus norvegicus) (UniProt P62483); assay: KvBeta enzyme negative modulators, primary screen, biochemical, NADPH fluorescence (AID 622;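 active means fluorescence slope higher than the sample average by over 3 SD, cut at about -0.22 in these data, passing the limit was not always enough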;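 further: slope of raw intensity against log time taken from 70 to 1610 s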); conditions: recombinant KvBeta, 4-cyanobenzaldehyde reduction, at 10 µM, stronger effect = higher value
Voltage-gated potassium channel subunit beta-2 (Rattus norvegicus), sequence (P62483 whole entry, looked up): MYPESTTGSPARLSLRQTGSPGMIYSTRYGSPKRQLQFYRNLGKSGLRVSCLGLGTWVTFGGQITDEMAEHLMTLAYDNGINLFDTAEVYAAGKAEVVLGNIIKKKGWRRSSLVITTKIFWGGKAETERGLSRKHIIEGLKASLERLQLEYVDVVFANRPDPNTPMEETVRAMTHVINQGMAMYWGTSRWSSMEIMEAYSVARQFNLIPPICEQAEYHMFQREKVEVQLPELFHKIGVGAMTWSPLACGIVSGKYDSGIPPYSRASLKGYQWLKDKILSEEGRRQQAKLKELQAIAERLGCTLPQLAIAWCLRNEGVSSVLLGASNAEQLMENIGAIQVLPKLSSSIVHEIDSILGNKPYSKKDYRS

[5] = target: Voltage-gated potassium channel subunit beta-2 (Rattus norvegicus) (UniProt P62483); assay: KvBeta positive modulators, primary screen, biochemical, NADPH fluorescence (AID 623;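 active means NADPH fluorescence slope more negative than the mean of all samples by about 3 SD, 99.7% confidence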;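 further: fluorescence intensity change per second fitted from 20 to 320 s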); conditions: Recombinant KvBeta, NADPH fluorescence decrease slope, 10 min; at 10 µM; stronger effect = lower value
[6] = target: Alpha-2C adrenergic receptor (Homo sapiens) (UniProt P18825); assay: modulators of alpha2C/GIRK thallium flux, primary screen, cell-based, HEK293 alpha2C/GIRK1/2 (AID 624); conditions: thallium flux BTC fluorescence, at 10 µM, actives lie on both sides;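 further: slope of fluorescence ratio to pre-addition baseline per second over 15 to 24 s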
Alpha-2C adrenergic receptor (Homo sapiens), sequence (P18825 whole entry, looked up): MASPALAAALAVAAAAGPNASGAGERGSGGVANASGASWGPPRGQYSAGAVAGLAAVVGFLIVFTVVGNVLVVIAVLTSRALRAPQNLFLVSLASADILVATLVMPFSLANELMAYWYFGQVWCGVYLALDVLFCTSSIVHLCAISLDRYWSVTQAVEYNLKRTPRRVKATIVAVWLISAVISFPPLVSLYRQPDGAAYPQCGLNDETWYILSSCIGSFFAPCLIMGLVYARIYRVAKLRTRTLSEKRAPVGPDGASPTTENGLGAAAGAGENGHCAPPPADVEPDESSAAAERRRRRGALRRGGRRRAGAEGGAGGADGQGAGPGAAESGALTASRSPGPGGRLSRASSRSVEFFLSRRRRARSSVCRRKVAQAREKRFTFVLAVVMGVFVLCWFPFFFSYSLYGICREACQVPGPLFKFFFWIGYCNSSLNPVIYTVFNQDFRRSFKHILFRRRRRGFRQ

[7] = inhibitors of Sendai virus-induced IRF3 signaling, primary screen, TLR/RLR signaling modifier project, cell-based, Sendai virus stimulus, luciferase, 10K MLSCN set (AID 602276;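 active means inhibition at or above 50% at 10 µM; inactive means inhibition below 50%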;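 further: firefly luciferase from ISG56 promoter only with Renilla not read in this screen; 0% = Sendai virus plus DMSO and 100% = medium plus DMSO without virus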); conditions: HEK293 RL24 IRF3 luciferase reporter, at 10 µM, stronger effect = higher value
[8] = inhibitors of poly I:C-induced TLR3 signaling, primary screen, cell-based, poly I:C stimulus, luciferase, 10K MLSCN set (AID 602277;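 active means inhibition of the reporter signal at or above 50%; inactive means inhibition below 50%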); conditions: HEK293-TLR3 RL24 IRF3 luciferase reporter, at 10 µM, stronger effect = higher value

| SMILES | cell count [1] | inhibition [1] | inhibition of aggregation [2] | nuclei count [2] [%] | inhibition [3] | nuclei count [3] [%] | fluorescence slope [4] | NADPH fluorescence slope [5] | slope [6] | inhibition [7] | inhibition [8] |
| --- | --- | --- | --- | --- | --- | --- | --- | --- | --- | --- | --- |
| CC1CCN(CCc2nc3cc(NS(=O)(=O)c4ccc(F)cc4)ccc3n2C)CC1 | 392 | 6.1% (inactive) | 13.2% (inactive) | 97.6 | -31.1% (inactive) | 106 | -0.5 (inactive) | -3.1e-05 (inactive) | 0.00517 (inactive) | 5.27% (inactive) | 16% (inactive) |
| O=C(O)c1ccc(COc2c(F)c(F)cc(F)c2F)cc1 | 611 | -0.8% (inactive) | 27.2% (inactive) | 102 | -50.1% (inactive) | 107 | -0.453 (inactive) | -1.9e-05 (inactive) | 0.00642 (inactive) | 8.32% (inactive) | 8.92% (inactive) |
| Cc1cc(NC(=O)CCOc2ccccc2)no1 | 403 | -11.8% (inactive) | -20.8% (inactive) | 113 | 35.5% (inactive) | 64.3 | -0.455 (inactive) | -5e-05 (inactive) | 0.00305 (inactive) | 6.04% (inactive) | 23.9% (inactive) |
| Cc1nc(-c2cccc(N)c2)cs1 | 726 | -11% (inactive) | -14.5% (inactive) | 77.8 | -35.4% (inactive) | 132 | -0.514 (inactive) | -1e-05 (inactive) | 0.00706 (inactive) | -3.62% (inactive) | -15.1% (inactive) |
| Cc1ccc(C)c(N2CCN(S(=O)(=O)c3ccc4c(c3)OCCO4)CC2)c1 | 521 | -2.6% (inactive) | -13.4% (inactive) | 134 | -136% (inactive) | 209 | -0.64 (inactive) | 3.2e-05 (inactive) | 0.00722 (inactive) | 10.2% (inactive) | 16.3% (inactive) |
| Cc1ccc(-n2c3c(cc(C(=O)NCCCN4CCOCC4)c2=O)C(=O)CC(C)(C)C3)cc1 | 349 | -0.6% (inactive) | -1.3% (inactive) | 57 | -65.9% (inactive) | 117 | -0.58 (inactive) | 9.1e-06 (inactive) | 0.00654 (inactive) | -1.07% (inactive) | 36.9% (inactive) |
| COc1ccc(C(C(C(=O)c2ccco2)N2CCOCC2)N2CCOCC2)cc1 (centres undefined) | 534 | 5.4% (inactive) | 2.2% (inactive) | 87.8 | 57.2% (inactive) | 91.5 | -0.401 (inactive) | 1.7e-05 (inactive) | 0.0056 (inactive) | 2.32% (inactive) | -5.02% (inactive) |
| CCN(C1CCCCC1)S(=O)(=O)c1ccc(OC)c(C)c1 | 862 | -3.6% (inactive) | 9.9% (inactive) | 98.1 | -104% (inactive) | 128 | -0.498 (inactive) | -2.3e-05 (inactive) | 0.00415 (inactive) | -0.395% (inactive) | 28.2% (inactive) |
| CCCS(=O)(=O)N1CCN(C(=O)c2cccnc2)CC1 | 374 | 5.5% (inactive) | -5.9% (inactive) | 98.3 | 18.3% (inactive) | 114 | -0.431 (inactive) | -6.9e-05 (inactive) | 0.0059 (inactive) | 8.38% (inactive) | 19.6% (inactive) |
| Cc1cccn2c(=O)c3cc(C(=O)NC4CCCC4)c(=N)n(C4CCCC4)c3nc12 | 786 | 2.4% (inactive) | -58% (inactive) | 107 | -189% (inactive) | 126 | -0.0946 (inactive) | -1.1e-05 (inactive) | 0.00161 (inactive) | 17.5% (inactive) | 32.7% (inactive) |
| Cc1ccc(CN2C(=O)CCC2C(=O)NCCCN2CCC(C)CC2)cc1 (centres undefined) | 379 | -7.4% (inactive) | 19.6% (inactive) | 85.5 | 6.2% (inactive) | 77.7 | -0.584 (inactive) | -3.4e-05 (inactive) | 0.00384 (inactive) | 14.7% (inactive) | 9.9% (inactive) |
| CC(C)NC(=O)CSc1nc2ccccc2n1-c1ccccc1 | 379 | 2.5% (inactive) | -2.9% (inactive) | 84.5 | -80.1% (inactive) | 125 | -0.59 (inactive) | 9.8e-06 (inactive) | 0.00781 (inactive) | -22.3% (inactive) | -5.89% (inactive) |
| O=C1CCn2nc(-c3ccc(Cl)cc3)cc2N1 | 557 | -0.5% (inactive) | -106% (inactive) | 1.2 | -66.1% (inactive) | 118 | -0.601 (inactive) | -3.8e-05 (inactive) | 0.00658 (inactive) | -20.1% (inactive) | -53% (inactive) |
| Cc1ccc(NC(=O)CN(c2ccc3c(c2)OCO3)S(=O)(=O)c2c(C)n[nH]c2C)cc1 | 768 | -12.5% (inactive) | -29.4% (inactive) | 108 | -39.7% (inactive) | 101 | -0.42 (inactive) | -5.2e-05 (inactive) | 0.00614 (inactive) | 6.09% (inactive) | 17.9% (inactive) |
| COc1ccccc1CC(=O)NCc1ccc2c(c1)OCO2 | 372 | -0.6% (inactive) | -2.1% (inactive) | 101 | -81% (inactive) | 114 | -0.392 (inactive) | -5.4e-05 (inactive) | 0.00532 (inactive) | 7.81% (inactive) | -10.6% (inactive) |
| CCN1CCN(C(=O)C2CCN(C(=O)c3cc4sccc4n3CC)CC2)CC1 | 642 | -12.2% (inactive) | 4.1% (inactive) | 85.3 | -25.4% (inactive) | 115 | -0.556 (inactive) | -4.1e-05 (inactive) | 0.00649 (inactive) | 12.4% (inactive) | 45.3% (inactive) |
| O=C(Oc1ccc2ccc(OC(=O)N3CCOCC3)cc2c1)N1CCOCC1 | 388 | 6.8% (inactive) | -8.9% (inactive) | 107 | -7.5% (inactive) | 111 | -0.238 (inactive) | -1.6e-05 (inactive) | 0.00539 (inactive) | -2.44% (inactive) | -16.2% (inactive) |
| O=S(=O)(NCc1cn2ccsc2n1)c1ccc2c(c1)OCCO2 | 600 | 8.2% (inactive) | -3.9% (inactive) | 71 | 51.6% (inactive) | 72.2 | -0.502 (inactive) | -3.9e-05 (inactive) | 0.00564 (inactive) | 5.63% (inactive) | 11.2% (inactive) |
| Cc1ccc(N2CCN(C(=S)c3ccc(N(C)C)cc3)CC2)cc1 | 411 | -38.4% (inactive) | -2.2% (inactive) | 85.8 | -90.7% (inactive) | 98.3 | -0.595 (inactive) | -2.7e-05 (inactive) | 0.00418 (inactive) | -12.6% (inactive) | -63.7% (inactive) |
